Measured values taken from PubChem BioAssay (EPA / NIEHS).
Inconclusive results are not listed. The source made the active and inactive calls. The calls were made as follows: active = hit-call score of the fitted dose curve at least 0.9, where 1 is the maximum; inconclusive = response in the unintended direction; inactive = score below 0.9.

read-out: Cytochrome P450 2C19 (Homo sapiens) (UniProt P33261); test: CLD_CYP2C19_24hr: CellzDirect (CLD) Gene Expression Assay for xenobiotic metabolism (CYP2C19) at 24 hours (AID 2283687);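 also: activity means mRNA induction above DMSO vehicle baseline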
Method: CLD_24hr is a cell-based, multiplexed-readout assay that uses hepatocyte, a human liver primary cell, with measurements taken at 24 hours after chemical dosing in a 96-well plate.CLD_CYP2C19_24hr is one of 16 assay component(s) measured or calculated from the CLD_24hr assay. It is designed to make measurements of mRNA induction, a form of inducible reporter, as detected with chemiluminescence signals by Quantitative Nuclease Protection Assay (qNPA) technology.Data from the assay component CLD_CYP2C19_24hr was analyzed at the endpoint, CLD_CYP2C19_24hr, in the positive analysis fitting direction relative to DMSO as the negative control and baseline of activity. Using a type of inducible reporter, gain-of-signal activity can be used to understand changes in the reporter gene as they relate to the gene CYP2C19. Furthermore, this assay endpoint can be referred to as a primary readout. To generalize the intended target to other relatable targets, this assay endpoint is annotated to the cyp intended target family, where subfamily is xenobiotic metabolism.
Human hepatocyte cultures were treated daily for two consecutive days with fresh dosing solutions containing appropriate concentrations of the 320 ToxCast chemicals (chemical identities were blinded to CellzDirect and other ToxCast collaborators), vehicle control (0.2% DMSO), and positive control inducers as summarized in Table 1. Due to the large number of treatment groups and chemicals examined, the ToxCast chemicals were divided into two groups (spanning two independent cultures of hepatocytes from separate donor preparations (Hu778: ToxCast plates 1 and 2; Hu776: ToxCast plates 3 and 4). Each preparation of human hepatocyte cultures was treated with respective vehicle control, medium only control, set of six positive controls/reference chemicals for the five hepatic receptor pathways, and a subset of eight of the ToxCast chemicals (indoxacarb, pyrithiobac-sodium, norflurazon, cyhalofop-butyl, methomyl, thiram, acetochlor, and propiconazole). These replicate data, coupled with internal replicates designed within the blinded ToxCast chemical library, provided additional data to evaluate interindividual differences between hepatocyte preparations and their potential impact on chemical profiles.Cell morphology and integrity were evaluated using phase-contrast microscopy as an indicator of hepatocyte cell health (Tyson & Green, 1987). Cultures for each treatment group (i.e., media, vehicle [0.2% DMSO], positive control inducers [multiple concentrations], and the ToxCast chemicals [multiple concentrations]) were observed and cell morphology was assessed relative to vehicle control cultures at each harvest time point (0, 6, 24, or 48 h). […] Images were evaluated at the conclusion of the study to assess changes in cell integrity and account for the effects of chemical exposure on uncharacteristic changes in concentration-dependent gene expression profiles. The results from these determinations of apparent cytotoxicity were annotated (yes/no) alongside the corresponding qNPA data for reference.At the conclusion of each treatment period, hepatocyte cultures (96-well) were washed with 1 volume of HBSS, lysed by addition of 25 ul ArrayPlate lysis buffer (HTG, Tucson, AZ), and 70 ul/well of Denaturation Oil, denatured by incubation at 95C for 10 min, and frozen at approximately -70C until analysis by nuclease protection assay (qNPA) (Roberts et al., 2007). For qNPA analysis, cell lysates were thawed at 50C for approximately 30 min, qNPA probes were added, and samples were incubated at 95C for 10 min to begin the detection process by denaturing the target RNA, dissociating the duplexes and secondary structure hybridization. At the conclusion of the hybridization period, S1 nuclease reagent was added to each sample to digest all nonprotected nucleotides at 50C for 60-90 min. […]

Sequence of Cytochrome P450 2C19 (Homo sapiens) (P33261 whole entry, looked up): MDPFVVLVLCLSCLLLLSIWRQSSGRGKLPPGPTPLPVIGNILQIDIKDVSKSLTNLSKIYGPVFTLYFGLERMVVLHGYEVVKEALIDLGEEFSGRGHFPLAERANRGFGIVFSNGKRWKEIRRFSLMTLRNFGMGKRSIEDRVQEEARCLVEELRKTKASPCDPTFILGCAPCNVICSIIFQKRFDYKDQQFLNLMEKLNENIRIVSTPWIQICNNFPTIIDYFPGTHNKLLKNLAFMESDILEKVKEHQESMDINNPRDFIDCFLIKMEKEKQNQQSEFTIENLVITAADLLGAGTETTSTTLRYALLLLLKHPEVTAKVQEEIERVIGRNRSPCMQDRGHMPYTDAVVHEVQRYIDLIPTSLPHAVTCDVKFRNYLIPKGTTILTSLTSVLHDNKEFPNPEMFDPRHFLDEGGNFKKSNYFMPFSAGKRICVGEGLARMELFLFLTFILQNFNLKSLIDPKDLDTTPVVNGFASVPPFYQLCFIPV

Structure (SMILES)	outcome
CCOC(=O)CC(SP(=O)(OC)OC)C(=O)OCC (stereo not given)	inactive
CC(C1CC1)C(O)(Cn1cncn1)c1ccc(Cl)cc1 (stereo not given)	inactive
COc1ccc(C(=CC(=O)N2CCOCC2)c2ccc(Cl)cc2)cc1OC	inactive
CC(C)=CC1C(C(=O)OCN2C(=O)C3=C(CCCC3)C2=O)C1(C)C (stereo not given)	inactive
CCc1cnc(C2=NC(C)(C(C)C)C(=O)N2)c(C(=O)O)c1 (stereo not given)	inactive
CCOP(=S)(OCC)OC(Cl)C(Cl)(Cl)Cl (stereo not given)	inactive
CCCSP(=O)(OCC)SCCC	inactive
CCCSP(=O)(OCC)Oc1ccc(Br)cc1Cl (stereo not given)	inactive
CC1(C(=O)Nc2ccc(O)c(Cl)c2Cl)CCCCC1	inactive
CCOP(=O)(NC(C)C)Oc1ccc(SC)c(C)c1 (stereo not given)	inactive
CSc1nc(NC(C)C)nc(NC(C)C)n1	inactive
CCOP(=O)(SC(C)CC)N1CCSC1=O (stereo not given)	inactive
CC(=NC#N)N(C)Cc1ccc(Cl)nc1	inactive
CN1COCN(Cc2cnc(Cl)s2)C1=N[N+](=O)[O-]	inactive
C=C(C)[C@H]1Cc2c(ccc3c2O[C@@H]2COc4cc(OC)c(OC)cc4[C@@H]2C3=O)O1	inactive
CCCCSP(=O)(SCCCC)SCCCC	inactive
CCOP(=S)(OCC)Oc1ccc2c(C)c(Cl)c(=O)oc2c1	inactive
CCNc1nc(Cl)nc(NC(C)(C)C#N)n1	inactive
CCOP(=S)(Oc1cnc(C(C)(C)C)nc1)OC(C)C (stereo not given)	inactive
CN(C)NC(=O)CCC(=O)O	inactive

Structure (SMILES)	outcome
CNC(=O)ON=C(SC)C(=O)N(C)C	inactive
COc1cc(OC)nc(Sc2cccc(Cl)c2C(=O)O)n1	inactive
COP(=O)(OC)SCn1c(=O)oc2cc(Cl)cnc21	inactive
CC(C)N(C(=O)SCC(Cl)=C(Cl)Cl)C(C)C	inactive
Cc1ccn2nc(S(=O)(=O)Nc3c(F)cccc3F)nc2n1	inactive
S=C1NCCN1	inactive
CC(C)[C@H](C(=O)O[C@H](C#N)c1cccc(Oc2ccccc2)c1)c1ccc(Cl)cc1	inactive
CN(C)[C@@H]1C(=O)C(C(N)=O)=C(O)[C@@]2(O)C(=O)C3=C(O)c4c(O)cccc4[C@@](C)(O)[C@H]3[C@H](O)[C@@H]12	inactive
CN(C)C(=O)Nc1cccc(C(F)(F)F)c1	inactive
CSc1nnc(C(C)(C)C)c(=O)n1N	inactive
O=c1ccc(=O)[nH][nH]1	inactive
CCCCOC(=O)c1ccccc1C(=O)O	inactive
CC1=NNC(=O)N(/N=C/c2cccnc2)C1	inactive
CCOP(=S)(OCC)SCCSCC	inactive
Cc1nn(-c2cc(NS(C)(=O)=O)c(Cl)cc2Cl)c(=O)n1C(F)F	inactive
CNC(=O)Oc1cccc2c1OC(C)(C)O2	inactive
CON=C(C(=O)OC)c1ccccc1CON=C(C)c1cccc(C(F)(F)F)c1	inactive
COc1cccc(C(=O)NN(C(=O)c2cc(C)cc(C)c2)C(C)(C)C)c1C	inactive
CCc1cccc(C)c1N(C(=O)CCl)C(C)COC (stereo not given)	inactive
CCOP(=S)(OCC)Oc1cc(C)nc(C(C)C)n1	inactive
